# Results published in PubChem BioAssay (NCATS).
# Records with an inconclusive call do not appear. Calls of active or inactive are those of the source. Unless noted, calls come from the whole dose curve; as a rule, active = well fitted curve in the direction sought with a large enough effect; inconclusive = small, poorly fitted or top-dose-only effect, or another doubt; inactive = no such curve, though single readings can be large; an effect the other way counts as inactive or inconclusive.
# Legend:
# [1] = biological target: Lysosomal acid glucosylceramidase (Homo sapiens) (UniProt P04062); test: Glucocerebrosidase-p2 (AID 348; in the data active = potency below about 10 µM; note: potency is the fitted concentration of half-maximal effect); settings: purified GBA, blue fluorogenic substrate, 40 min
# Lysosomal acid glucosylceramidase (Homo sapiens), sequence (P04062 whole entry, looked up): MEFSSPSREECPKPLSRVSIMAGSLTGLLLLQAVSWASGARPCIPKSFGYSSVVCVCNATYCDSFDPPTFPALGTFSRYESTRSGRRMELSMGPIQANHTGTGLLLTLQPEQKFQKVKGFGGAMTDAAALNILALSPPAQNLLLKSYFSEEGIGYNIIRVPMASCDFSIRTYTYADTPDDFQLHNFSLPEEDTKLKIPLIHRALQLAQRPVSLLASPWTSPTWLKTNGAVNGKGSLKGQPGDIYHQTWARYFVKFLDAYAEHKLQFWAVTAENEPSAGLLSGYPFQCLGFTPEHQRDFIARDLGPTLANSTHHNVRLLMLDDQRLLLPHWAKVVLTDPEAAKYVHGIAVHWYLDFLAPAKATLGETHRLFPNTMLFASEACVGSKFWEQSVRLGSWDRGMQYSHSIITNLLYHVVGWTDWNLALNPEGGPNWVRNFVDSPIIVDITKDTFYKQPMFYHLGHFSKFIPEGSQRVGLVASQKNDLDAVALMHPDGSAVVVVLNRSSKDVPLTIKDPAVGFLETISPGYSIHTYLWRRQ
# In short: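 Normal human glucocerebrosidase (0.2 nM) with blue fluorogenic substrate (80 uM final) in citrate/phosphate pH 5.9 with 10mM sodium taurocholate, 0.01% tween-20; 40 min RT, NaOH/glycine stop; fluorescence Ex 365/Em 440; AC50 from a titration from 0.6 nM upwards.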
# [2] = biological target: Cytochrome P450 1A2 (Homo sapiens) (UniProt P05177); test: p450-cyp1a2 (AID 410; calls by dose curve; note: potency is the fitted concentration of half-maximal effect;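 for activity change, negative = inhibition: -100% = full effect of reference inhibitor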)
# Cytochrome P450 1A2 (Homo sapiens), sequence (P05177 whole entry, looked up): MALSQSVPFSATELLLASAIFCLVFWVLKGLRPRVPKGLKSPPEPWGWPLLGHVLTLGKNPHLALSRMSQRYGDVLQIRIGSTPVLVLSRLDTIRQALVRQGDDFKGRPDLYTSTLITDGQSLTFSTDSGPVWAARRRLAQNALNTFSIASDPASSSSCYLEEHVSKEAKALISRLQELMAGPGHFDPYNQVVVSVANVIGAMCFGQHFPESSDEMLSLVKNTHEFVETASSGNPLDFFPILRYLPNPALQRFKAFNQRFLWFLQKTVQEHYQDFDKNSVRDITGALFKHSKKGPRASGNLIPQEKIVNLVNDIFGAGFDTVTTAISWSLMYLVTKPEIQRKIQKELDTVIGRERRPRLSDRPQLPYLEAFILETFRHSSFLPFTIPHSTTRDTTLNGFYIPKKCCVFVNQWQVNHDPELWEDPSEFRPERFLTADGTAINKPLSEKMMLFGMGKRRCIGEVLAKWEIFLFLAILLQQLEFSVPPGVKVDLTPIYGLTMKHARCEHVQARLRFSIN
# In short: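 Luminescent demethylation readout: Luciferin-ME (100uM, equal to Km) turned over by 20nM CYP1A2 for 60 min at room temperature after NADPH regeneration addition, following 10 min compound preincubation. Normalization used 57 uM furafylline as full inhibition.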
# [3] = biological target: Glucocorticoid receptor (Homo sapiens) (UniProt P04150); test: GR-GFP Redistribution (AID 450;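 active = compounds whose dose series gives a full or clear partial fitted curve of increased nuclear translocation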; note: potency is the fitted concentration of half-maximal effect); settings: U2OS GR-GFP nuclear translocation, laser cytometry, 2 h
# Glucocorticoid receptor (Homo sapiens), sequence (P04150 whole entry, looked up, the tested form may be a part): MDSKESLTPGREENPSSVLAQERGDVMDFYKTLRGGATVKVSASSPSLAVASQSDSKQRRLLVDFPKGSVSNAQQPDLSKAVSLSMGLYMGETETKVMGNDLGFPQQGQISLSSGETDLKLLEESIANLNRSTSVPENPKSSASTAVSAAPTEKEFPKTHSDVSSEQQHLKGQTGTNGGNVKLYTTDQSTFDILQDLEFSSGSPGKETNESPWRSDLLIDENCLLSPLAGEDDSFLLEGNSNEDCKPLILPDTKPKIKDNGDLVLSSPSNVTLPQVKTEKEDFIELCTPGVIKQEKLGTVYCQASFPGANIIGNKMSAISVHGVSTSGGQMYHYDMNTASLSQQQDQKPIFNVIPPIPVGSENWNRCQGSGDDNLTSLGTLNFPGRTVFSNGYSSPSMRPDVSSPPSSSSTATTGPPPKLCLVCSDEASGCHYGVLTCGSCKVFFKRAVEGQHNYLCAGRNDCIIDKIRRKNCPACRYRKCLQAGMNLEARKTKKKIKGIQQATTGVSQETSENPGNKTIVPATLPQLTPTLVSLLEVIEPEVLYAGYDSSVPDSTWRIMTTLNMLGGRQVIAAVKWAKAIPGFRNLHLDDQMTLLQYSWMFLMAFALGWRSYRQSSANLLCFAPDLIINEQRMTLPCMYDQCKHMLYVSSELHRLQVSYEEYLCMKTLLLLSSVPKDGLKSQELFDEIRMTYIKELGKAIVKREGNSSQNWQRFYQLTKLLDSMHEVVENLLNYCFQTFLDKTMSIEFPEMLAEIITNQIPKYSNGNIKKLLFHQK
# [4] = biological target: Glucocorticoid receptor (Homo sapiens) (UniProt P04150); test: GR-EFC Redistribution (AID 451; calls by dose curve; note: potency is the fitted concentration of half-maximal effect); settings: CHO-K1 GR-EFC translocation, beta-gal luminescence, 2 h
# In short: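 CHO-K1 cells stably expressing nuclear-localized β-gal enzyme acceptor and GR fused C-terminally to the enzyme donor fragment; ligand-driven nuclear translocation restores β-gal by complementation. Compounds titrated up to 46 uM final, 2 h at 37 °C; luminescence read.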
# [5] = biological target: Mitogen-activated protein kinase 10 (Mus musculus) (UniProt Q61831); test: JNK3 AlphaScreen Assay (AID 530; active = well fitted curve in either direction with a large enough effect, not every such curve was filed as active;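 note: kinase came from lysate of stimulated human HepG2 cells; signal reports phosphorylation of biotinylated GST-cJun 1-79 at Ser73 with 10 µM ATP; % is set by controls: 0 for no effect and ±100 for the full control effect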)
# In short: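 Phosphorylation of biotinylated GST-cJun(1-79) at Ser73 is measured by AlphaScreen proximity luminescence. Enzyme is JNK3 in HepG2 lysates activated with interleukin-1beta and tumor necrosis factor alpha; ATP is 10 uM final.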
# [6] = biological target: 3',5'-cyclic-AMP phosphodiesterase 4B (Homo sapiens) (UniProt Q07343); test: qHTS Assay for Inhibitors of PDE-IV (AID 607; active = well fitted activation curve with a large enough effect in the main read-out, with a control signal flat, not every such curve was filed as active; note: % of control where 0% means no effect)
# 3',5'-cyclic-AMP phosphodiesterase 4B (Homo sapiens), sequence (Q07343 whole entry, looked up): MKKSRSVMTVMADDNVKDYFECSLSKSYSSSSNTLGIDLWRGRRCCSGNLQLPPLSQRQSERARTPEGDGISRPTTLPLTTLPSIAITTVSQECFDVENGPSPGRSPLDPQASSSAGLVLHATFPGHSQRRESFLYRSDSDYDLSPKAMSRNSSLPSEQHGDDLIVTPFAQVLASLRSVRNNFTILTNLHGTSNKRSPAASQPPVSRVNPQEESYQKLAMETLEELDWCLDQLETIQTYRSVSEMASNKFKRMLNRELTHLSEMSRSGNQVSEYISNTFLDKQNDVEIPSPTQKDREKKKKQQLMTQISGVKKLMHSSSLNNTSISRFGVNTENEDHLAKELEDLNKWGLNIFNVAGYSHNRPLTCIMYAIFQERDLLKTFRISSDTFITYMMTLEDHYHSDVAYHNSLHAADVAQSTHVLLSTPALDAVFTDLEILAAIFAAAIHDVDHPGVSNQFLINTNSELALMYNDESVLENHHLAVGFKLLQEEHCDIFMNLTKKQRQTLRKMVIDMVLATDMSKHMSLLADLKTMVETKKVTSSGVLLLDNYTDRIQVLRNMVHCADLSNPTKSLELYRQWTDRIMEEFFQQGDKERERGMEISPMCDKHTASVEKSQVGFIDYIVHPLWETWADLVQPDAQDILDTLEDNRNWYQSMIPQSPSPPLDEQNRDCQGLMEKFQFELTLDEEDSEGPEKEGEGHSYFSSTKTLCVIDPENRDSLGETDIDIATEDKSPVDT
# In short: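 Live HEK293 cells with a modified cyclic nucleotide-gated (CNG) channel report intracellular cAMP via membrane-potential dye fluorescence (ex 535/em 590 nm). Endogenous PDE-IV was targeted. Compounds were tested at up to 22.9 uM final; RO 20-1724 100 uM served as control.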
# [7] = biological target: Cytochrome P450 2C9 (Homo sapiens) (UniProt P11712); test: qHTS Assay for Inhibitors and Substrates of Cytochrome P450 2C9 (AID 883); note: % is set by controls: 0 for no effect and ±100 for the full control effect; nearly all actives have a fitted effect of over 60% in size
# Cytochrome P450 2C9 (Homo sapiens), sequence (P11712 whole entry, looked up): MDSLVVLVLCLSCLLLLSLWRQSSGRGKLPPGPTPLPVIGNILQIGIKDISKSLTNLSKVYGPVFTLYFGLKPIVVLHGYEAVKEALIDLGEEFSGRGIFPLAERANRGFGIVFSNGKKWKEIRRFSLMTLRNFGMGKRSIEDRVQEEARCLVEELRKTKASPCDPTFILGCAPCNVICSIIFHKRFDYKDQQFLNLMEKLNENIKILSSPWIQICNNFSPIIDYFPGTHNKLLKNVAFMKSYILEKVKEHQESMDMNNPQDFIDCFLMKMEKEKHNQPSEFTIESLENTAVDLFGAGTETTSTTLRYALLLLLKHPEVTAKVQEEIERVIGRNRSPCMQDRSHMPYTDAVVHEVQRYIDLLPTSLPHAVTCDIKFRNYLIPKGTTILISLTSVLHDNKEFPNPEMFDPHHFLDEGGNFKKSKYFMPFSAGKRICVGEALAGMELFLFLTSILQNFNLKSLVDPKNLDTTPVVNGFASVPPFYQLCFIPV
# In short: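 Human CYP2C9 (10nM) hydroxylated Luciferin-H (100uM, at its KM) to luciferin in 25mM KPO4. Compound was preincubated 10 min at 37C, then NADPH regeneration started a 60 min reaction at 37C. Luminescence was read after detection reagent, normalized to 57uM sulphaphenazole.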
# [8] = biological target: Cytochrome P450 3A4 (Homo sapiens) (UniProt P08684); test: qHTS Assay for Inhibitors and Substrates of Cytochrome P450 3A4 (AID 884); note: % is set by controls: 0 for no effect and ±100 for the full control effect; nearly all actives have a fitted effect of over 50% in size
# Cytochrome P450 3A4 (Homo sapiens), sequence (P08684 whole entry, looked up): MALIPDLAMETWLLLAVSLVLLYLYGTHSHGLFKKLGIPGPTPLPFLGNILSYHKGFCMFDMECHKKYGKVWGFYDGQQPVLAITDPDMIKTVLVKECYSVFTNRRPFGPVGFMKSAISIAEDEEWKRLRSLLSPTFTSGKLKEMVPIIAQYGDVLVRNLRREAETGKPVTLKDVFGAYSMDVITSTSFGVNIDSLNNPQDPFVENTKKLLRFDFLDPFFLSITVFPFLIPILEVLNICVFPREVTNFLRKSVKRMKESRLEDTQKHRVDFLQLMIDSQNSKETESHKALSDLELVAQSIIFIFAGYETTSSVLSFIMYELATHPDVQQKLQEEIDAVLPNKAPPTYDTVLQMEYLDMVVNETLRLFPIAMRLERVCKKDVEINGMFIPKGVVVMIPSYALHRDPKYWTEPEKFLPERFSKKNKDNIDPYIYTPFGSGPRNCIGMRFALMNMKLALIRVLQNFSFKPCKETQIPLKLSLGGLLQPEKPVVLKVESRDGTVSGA
# In short: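 Luminescent readout of luciferin produced by CYP3A4 (20 nM) dealkylation of Luciferin-PPXE, 25 uM (its KM). NADPH-driven reaction ran 60 min at RT after 10 min compound preincubation; data scaled to 57 uM ketoconazole as 100% inhibition.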
# [9] = qHTS Assay for Identification of Small Molecule Agonists for Hypoxia Response Element Signaling Pathway (AID 914; active = well fitted activation curve with a large enough effect in the signal ratio, with a control signal flat, not every such curve was filed as active; the % refers to the signal ratio; note: potency is the fitted concentration of half-maximal effect); settings: ME-180 HRE-bla reporter, beta-lactamase ratio, CoCl2, 17 h; activation: stronger effect = higher value
# In short: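 Positive modulation of EC50 CoCl2-induced hypoxia response element signaling is measured in ME-180 cells with a beta-lactamase reporter. Compounds are titrated, incubation runs 17 hours, and %Activity derives from the blue/green ratio.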
# [10] = qHTS Assay for Lipid Storage Modulators (AID 1519; calls by dose curve; note: potency is the fitted concentration of half-maximal effect); settings: Drosophila S3 cells, BODIPY lipid droplet/cell ratio, laser cytometry, cells loaded with oleic acid; for activity change, negative = inhibition: at 57.5 µM (top of the series)
# In short: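 Cells seeded at 5,000 per well were treated with compounds over a concentration series and loaded with oleic acid (400 uM, as added). Lipid droplet fluorescence (488 nm excitation, 500-530 nm channel) was read by laser-scanning cytometry and normalized to 20 uM Triacsin C.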
# [11] = biological target: Dual specificity protein kinase CLK4 (Homo sapiens) (UniProt Q9HAZ1); test: qHTS Assay for Inhibitors of CDC-like Kinase 4 (Kinase-Glo Assay) (AID 1770); note: % is set by controls: 0 for no effect and ±100 for the full control effect; nearly all actives have a fitted effect of over 65% in size
# Dual specificity protein kinase CLK4 (Homo sapiens), sequence (Q9HAZ1 whole entry, looked up): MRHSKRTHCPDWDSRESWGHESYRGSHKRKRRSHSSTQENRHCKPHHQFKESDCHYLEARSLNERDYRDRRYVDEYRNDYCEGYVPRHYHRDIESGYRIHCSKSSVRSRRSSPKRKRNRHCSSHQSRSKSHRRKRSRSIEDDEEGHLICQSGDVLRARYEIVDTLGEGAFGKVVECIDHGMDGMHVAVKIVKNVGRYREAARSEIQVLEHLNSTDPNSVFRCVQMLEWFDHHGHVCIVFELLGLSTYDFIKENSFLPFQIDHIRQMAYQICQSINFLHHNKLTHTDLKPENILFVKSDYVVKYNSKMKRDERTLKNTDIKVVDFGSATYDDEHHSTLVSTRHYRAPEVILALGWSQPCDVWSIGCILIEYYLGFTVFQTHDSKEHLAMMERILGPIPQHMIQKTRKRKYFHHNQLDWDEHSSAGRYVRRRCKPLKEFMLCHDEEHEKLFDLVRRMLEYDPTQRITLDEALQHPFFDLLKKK
# In short: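 Recombinant human Clk4 (25 nM) phosphorylated RS repeat peptide (100 uM) with 1 uM ATP in Tris pH 7.5/MgCl2/EGTA/DTT/Triton buffer for 4.5 h at room temperature. Residual ATP was quantified by Kinase-Glo luciferase luminescence.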
# [12] = biological target: Dual specificity protein kinase CLK4 (Homo sapiens) (UniProt Q9HAZ1); test: qHTS Assay for Inhibitors of CDC-like Kinase 4 (ADP-Glo Assay) (AID 1771); note: % is set by controls: 0 for no effect and ±100 for the full control effect; nearly all actives have a fitted effect of over 70% in size
# In short: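 ADP production was read by ADP-Glo luminescence after residual ATP depletion, following 1 h room-temperature reaction of 25 nM Clk4, 1 uM ATP and 100 uM RS peptide with MgCl2, EGTA, DTT and Triton X-100.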
# [13] = biological target: Dual specificity protein kinase CLK4 (Homo sapiens) (UniProt Q9HAZ1); test: qHTS Assay for Inhibitors of CDC-like Kinase 4 (ADP-FP Assay) (AID 1795); note: % is set by controls: 0 for no effect and ±100 for the full control effect; nearly all actives have a fitted effect of over 60% in size
# In short: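 Recombinant human Clk4 (6.25 nM) phosphorylated RS repeat peptide (100 uM) with 1 uM ATP in Tris pH 7.5/MgCl2/EGTA/DTT/Triton buffer for one hour. ADP was quantified by Transcreener competitive fluorescence polarization against an ADP calibration curve.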
# [14] = biological target: Ubiquitin carboxyl-terminal hydrolase 1 (Homo sapiens) (UniProt O94782); test: Inhibitors of USP1/UAF1: Pilot qHTS (AID 504865);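 note: rhodamine fluorescence freed from ubiquitin-rhodamine substrate followed over time; top concentration of the series differs between compounds; % is set by controls: 0 for no effect and ±100 for the full control effect; nearly all actives have a fitted effect of over 35% in size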
# Ubiquitin carboxyl-terminal hydrolase 1 (Homo sapiens), sequence (O94782 whole entry, looked up): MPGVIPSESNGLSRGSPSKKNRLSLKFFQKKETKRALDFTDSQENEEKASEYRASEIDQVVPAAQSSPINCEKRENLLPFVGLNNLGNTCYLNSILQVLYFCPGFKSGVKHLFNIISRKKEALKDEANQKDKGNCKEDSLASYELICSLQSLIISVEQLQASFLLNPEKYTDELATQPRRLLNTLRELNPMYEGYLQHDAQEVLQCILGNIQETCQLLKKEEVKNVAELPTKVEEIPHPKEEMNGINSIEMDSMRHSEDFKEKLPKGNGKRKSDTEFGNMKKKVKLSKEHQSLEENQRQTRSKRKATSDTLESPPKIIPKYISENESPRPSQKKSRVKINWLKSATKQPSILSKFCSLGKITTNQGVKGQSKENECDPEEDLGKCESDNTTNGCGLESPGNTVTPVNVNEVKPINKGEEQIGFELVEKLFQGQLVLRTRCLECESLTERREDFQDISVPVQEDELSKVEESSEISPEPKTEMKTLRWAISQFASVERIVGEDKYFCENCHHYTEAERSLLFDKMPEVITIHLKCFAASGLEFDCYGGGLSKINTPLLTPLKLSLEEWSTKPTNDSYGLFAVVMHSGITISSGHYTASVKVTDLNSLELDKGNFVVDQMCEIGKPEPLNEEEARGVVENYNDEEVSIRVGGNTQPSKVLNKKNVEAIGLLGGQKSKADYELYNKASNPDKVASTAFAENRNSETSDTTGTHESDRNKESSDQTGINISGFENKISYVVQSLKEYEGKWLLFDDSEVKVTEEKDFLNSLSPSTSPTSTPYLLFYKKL
# In short: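 USP1/UAF1 complex (1nM) preincubated with compound 15 min at room temperature, then Ub-Rho substrate (150nM final) added. Fluorescence read kinetically at 480/540 nm, 6 reads every 60 seconds. Buffer: 50mM HEPES pH 7.8, 0.5mM EDTA, 0.1 mg/ml BSA, 1mM TCEP, 0.01% Tween-20.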
# [15] = Primary qHTS for small molecule stabilizers of the endoplasmic reticulum resident proteome: Secreted ER Calcium Modulated Protein (SERCaMP) assay (AID 1508630); note: % is set by controls: 0 for no effect and ±100 for the full control effect
# In short: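 The SH-SY5Y reporter protocol was run at 3 concentrations up to 38.3 uM (primary) or 11 concentrations (follow-up): 16 h compound, 100 nM thapsigargin for 4 h, then extracellular luciferase luminescence.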
# [16] = biological target: Cytochrome P450 3A4 (Homo sapiens) (UniProt P08684); test: qHTS Assay for Activators of Cytochrome P450 3A4 (AID 885); note: nearly all actives have a fitted effect of over 65% in size
# In short: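 Using 20nM recombinant human CYP3A4 in potassium phosphate (200mM), substrate Luciferin-PPXE at 25uM, luminescent luciferin detection followed a 60-min RT NADPH reaction; data scaled to 57 uM ketoconazole.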
# [17] = AP1 Signaling Pathway (AID 357; active = well fitted curve in either direction with a large enough effect, not every such curve was filed as active;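 note: ME-180 reporter cells stimulated with EGF at its EC50 level; % is set by controls: 0 for no effect and ±100 for the full control effect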); settings: ME-180 AP-1-bla reporter, EGF-induced, beta-lactamase ratio, 5 h; at 7.69 µM (top of the series) unless noted
# In short: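 Modulation of EGF-driven AP-1 transcription was assessed with a beta-lactamase reporter in ME-180 cells. Compound and EC50 EGF were co-incubated 5 hours at 37 °C before 2.5-hour CCF4 loading at room temperature and dual-emission reading.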
# [18] = Stat Signaling Pathway (AID 446; active = well fitted curve in either direction with a large enough effect, not every such curve was filed as active;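 note: ME-180 cervical cancer cells given 40 pM IL-6 alongside compound; SIE-controlled beta-lactamase reporter measured as 460/530 nm FRET emission ratio; % is set by controls: 0 for no effect and ±100 for the full control effect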); settings: ME-180 (cervical carcinoma) SIE beta-lactamase reporter, IL-6 stimulated, 5 h; at 7.69 µM (top of the series) unless noted
# In short: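 Overnight-plated ME-180 cells bearing a STAT Inducible Element beta-lactamase reporter; 5 h co-exposure to compound and 40 pM IL-6; values normalized to 300 pM IL-6 and 125 nM JAK inhibitor controls.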
# [19] = NFAT Signaling Pathway (AID 444; active = well fitted curve in either direction with a large enough effect, not every such curve was filed as active); settings: Jurkat NFAT-bla M1, carbachol, beta-lactamase ratio, 5 h; at 7.69 µM (top of the series) unless noted
# In short: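 Jurkat cells carrying an NFAT-driven β-lactamase reporter and co-transfected muscarinic M1 receptor were treated with compound plus carbachol (1 uM final, an EC50 level) for 5 h at 37 °C. CCF4 loading followed for 1 h at RT; 460/530 nm ratio gave %activity.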
# [20] = measured here: cell count channel max response
# [21] = measured here: lipid channel max response
smiles,measurement,setting,value
CN(C)c1ncc2nc(-c3ccc(F)cc3)c(=O)n(Cc3ccc(F)cc3)c2n1,Potency,[1],> 11.4 µM (inactive)
same,Potency,[2],inactive
same,Potency,[3],> 9.22 µM (inactive)
same,Potency,[4],> 46 µM (inactive)
same,outcome,[5],inactive
same,Potency,[6],inactive
same,Potency,[7],inactive
same,Potency,[8],inactive
same,Potency,[9],3.16 µM (active)
same,"activity change, negative = inhibition",[10],5.32% (inactive)
same,max response,[10]; [20],19.6%
same,max response,[10]; [21],25.7%
same,Potency,[11],inactive
same,Potency,[12],inactive
same,Potency,[13],inactive
same,Potency,[14],inactive
same,Potency,[15],inactive
COCCn1c(=O)c(-c2ccc(Cl)cc2)nc2cnc(Nc3ccccc3)nc21,Potency,[1],> 11.4 µM (inactive)
same,Potency,[2],20 µM (active)
same,Potency,[3],> 9.22 µM (inactive)
same,Potency,[4],> 46 µM (inactive)
same,outcome,[5],inactive
same,Potency,[6],inactive
same,Potency,[9],2.51 µM (active)
same,"activity change, negative = inhibition",[10],3.97% (inactive)
same,max response,[10]; [20],10.8%
same,max response,[10]; [21],12.1%
same,Potency,[11],inactive
same,Potency,[12],inactive
same,Potency,[13],inactive
same,Potency,[14],inactive
same,Potency,[15],inactive
CCNc1ncc2nc(-c3ccccc3)c(=O)n(Cc3cccs3)c2n1,Potency,[1],> 11.4 µM (inactive)
same,Potency,[2],0.316 µM (active)
same,Potency,[3],> 9.22 µM (inactive)
same,outcome,[5],inactive
same,Potency,[16],inactive
same,Potency,[9],3.16 µM (active)
same,"activity change, negative = inhibition",[10],1.76% (inactive)
same,max response,[10]; [20],17.2%
same,max response,[10]; [21],16%
same,Potency,[11],inactive
same,Potency,[12],inactive
same,Potency,[13],inactive
same,Potency,[15],inactive
COc1ccc(-c2nc3cnc(Nc4ccccc4)nc3n(C[C@H]3CCCO3)c2=O)cc1,Potency,[1],> 11.4 µM (inactive)
same,"activity change, negative = inhibition",[17],26.1% (inactive)
same,Potency,[3],> 9.22 µM (inactive)
same,Potency,[4],> 46 µM (inactive)
same,outcome,[5],inactive
same,Potency,[10],11.2 µM (active)
same,max response,[10]; [20],2.79%
same,max response,[10]; [21],-87.2%
same,Potency,[11],inactive
same,Potency,[12],inactive
same,Potency,[13],inactive
same,Potency,[14],inactive
same,Potency,[15],inactive
COc1cccc(Cn2c(=O)c(-c3cc(F)cc(F)c3)nc3cnc(N(C)C)nc32)c1,Potency,[1],> 11.4 µM (inactive)
same,Potency,[2],inactive
same,"activity, negative = inhibition",[18],91.4% [activator] (active)
same,Potency,[3],> 9.22 µM (inactive)
same,Potency,[4],> 46 µM (inactive)
same,outcome,[5],inactive
same,Potency,[6],inactive
same,Potency,[9],0.398 µM (active)
same,"activity change, negative = inhibition",[10],-0.73% (inactive)
same,max response,[10]; [20],19.9%
same,max response,[10]; [21],18.8%
same,Potency,[11],inactive
same,Potency,[12],inactive
same,Potency,[13],inactive
same,Potency,[15],inactive
COc1ccc(-c2nc3cnc(Oc4cccc(Cl)c4)nc3n(C3CC3)c2=O)cc1,Potency,[1],> 11.4 µM (inactive)
same,"activity change, negative = inhibition",[19],-3.56% (inactive)
same,"activity, negative = inhibition",[18],15% (inactive)
same,Potency,[3],> 9.22 µM (inactive)
same,Potency,[4],> 46 µM (inactive)
same,outcome,[5],inactive
same,Potency,[6],inactive
same,"activity change, negative = inhibition",[10],-3.67% (inactive)
same,max response,[10]; [20],-15.3%
same,max response,[10]; [21],-19.7%
same,Potency,[11],inactive
same,Potency,[12],inactive
same,Potency,[13],inactive
same,Potency,[15],inactive
